Laboratory results published in PubChem BioAssay AID652071 (NMMLSC, 2013).
Activity calls are given as the source filed them. How the calls were made is not given here.

Assay: V-ATPase proton transport modulators in yeast, dose response, S. cerevisiae, pHLuorin, powder set 4 (AID 652071)
Conditions: S. cerevisiae pHLuorin cytosolic pH fluorescence; series mostly up to 100 µM; response change, sign ambiguous: at the top concentration

Response change, sign ambiguous, inactive:
COCc1cccc(C(=O)Nc2ccccc2N2CCN(C)CC2)c1 6.5%, O=C(Nc1ccccc1N1CCOCC1)c1ccc(Cl)o1 -7.94%, CC(=O)N1CCN(c2ccccc2NC(=O)c2ccc(-c3ccccc3)o2)CC1 -14.9%, CN1CCN(c2ccccc2NC(=O)c2cc(Cl)ccn2)CC1 12.5%, CN(C)Cc1ccc(C(=O)Nc2ccccc2N2CCN(C)CC2)o1 -7.11%, N#CCc1cccc(C(=O)Nc2ccccc2N2CCCCC2)c1 -36.8%, Nc1cncc(C(=O)Nc2ccccc2N2CCCCC2)n1 4.83%, CN1CCN(c2ccccc2NC(=O)c2ccc(Cl)o2)CC1 12%, CC(=O)N1CCN(c2ccccc2NC(=O)c2cccc(C#N)c2)CC1 -35.1%, CC(=O)N1CCN(c2ccccc2NC(=O)c2ccc(C(C)(C)C)o2)CC1 -2.35%, CN(C)C(=O)c1cccc(C(=O)Nc2ccccc2N2CCCCC2)c1 -8.64%, N#CCc1cccc(C(=O)Nc2ccccc2N2CCOCC2)c1 12%, O=C(Nc1ccccc1N1CCCCC1)c1cccc(C(F)(F)F)n1 -18.9%, O=C(c1occc1-c1ccccc1)N1CCN(c2nc3ccc(F)cc3s2)CC1 78.3%, CN(C)Cc1cccc(C(=O)Nc2ccccc2N2CCCCC2)c1 -22.9%, O=C(Nc1ccccc1N1CCCCC1)c1ccc(-c2ccccc2)o1 4.4%, CN1CCN(c2ccccc2NC(=O)c2cncc(N)n2)CC1 -3.21%, CC(=O)N1CCN(c2ccccc2NC(=O)c2ccc(C)o2)CC1 14.7%, CC(=O)N1CCN(c2ccccc2NC(=O)c2ccc(Cl)o2)CC1 -3.95%, CS(=O)(=O)c1cccc(C(=O)Nc2ccccc2N2CCOCC2)c1 17.9%, COCc1ccc(C(=O)Nc2ccccc2N2CCCCC2)o1 -30.8%, Cc1ccnc(C(=O)Nc2ccccc2N2CCN(C)CC2)c1 -9.84%, CN1CCN(c2ccccc2NC(=O)c2ccc(S(C)(=O)=O)o2)CC1 -3.21%, CS(=O)(=O)c1cccc(C(=O)Nc2ccccc2N2CCCCC2)c1 7.01%, CN1CCN(c2ccccc2NC(=O)c2cccc(CC#N)c2)CC1 -0.68%, N#Cc1cccc(C(=O)Nc2ccccc2N2CCCCC2)c1 -29.4%, CN1CCN(c2ccccc2NC(=O)c2cccc(C(F)(F)F)c2)CC1 -1.46%, O=C(Nc1ccccc1N1CCCCC1)c1ccc(Br)o1 -17.4%, CN1CCN(c2ccccc2NC(=O)c2cccc(S(C)(=O)=O)c2)CC1 1.86%, NC(=O)c1cccc(C(=O)Nc2ccccc2N2CCCCC2)c1 -6.71%, CC(=O)N1CCN(c2ccccc2NC(=O)c2ccc(Br)o2)CC1 15%, O=C(Nc1ccccc1N1CCCCC1)c1cccc(C(F)(F)F)c1 -0.38%, CC(=O)N1CCN(c2ccccc2NC(=O)c2cccc(C(=O)N(C)C)c2)CC1 24.7%, CC(=O)N1CCN(c2ccccc2NC(=O)c2ccc(S(C)(=O)=O)o2)CC1 -31.2%
